Assay results reported in PubChem BioAssay.
Values without a mark were called inactive. No rule for the calls is given here.

Biological target: Pantothenate synthetase (Mycobacterium tuberculosis (strain ATCC 25618 / H37Rv)) (UniProt P9WIL5)
Assay: Recombinant Mtb pantothenate synthetase (PanC) inhibitors, coupled enzyme, confirmatory (AID 375);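 also: 0% = full reaction with vehicle and 100% = no enzyme background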
Conditions: coupled enzyme assay; at 10 µM, stronger effect = higher value

Sequence of Pantothenate synthetase (Mycobacterium tuberculosis (strain ATCC 25618 / H37Rv)) (P9WIL5 whole entry, looked up): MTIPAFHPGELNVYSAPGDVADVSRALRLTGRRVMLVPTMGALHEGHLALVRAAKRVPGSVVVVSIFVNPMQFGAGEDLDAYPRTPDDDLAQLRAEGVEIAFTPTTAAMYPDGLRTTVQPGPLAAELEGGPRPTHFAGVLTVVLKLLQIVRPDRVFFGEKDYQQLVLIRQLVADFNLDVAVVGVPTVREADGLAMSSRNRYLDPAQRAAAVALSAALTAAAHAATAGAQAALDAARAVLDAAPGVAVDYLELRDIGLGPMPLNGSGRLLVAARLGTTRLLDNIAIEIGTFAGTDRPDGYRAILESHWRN

**Q.** With `CN1CCN(CC(=O)N2c3ccccc3C(=O)Nc3cccnc32)CC1` as the molecule, how does the inhibition read?
**A.** 4%

**Q.** How did the inhibition turn out when `O=C(O)C1CC(=O)N(c2ccc(OCc3c(F)cccc3Cl)cc2)C1` (configuration not stated) was run?
**A.** 2%

**Q.** `Cc1ccc(Nc2nc(CSc3nnc(-c4cccs4)o3)cs2)cc1` was tested. Which inhibition did it give?
**A.** 0%

**Q.** `Cc1cc2cc(CCNC(=O)CC(C)C)c(=O)[nH]c2cc1C` was tested. Which inhibition did it give?
**A.** 9%

**Q.** How did the inhibition turn out when `CCN1CCN(c2ncnc3c2cnn3-c2ccc(C)cc2C)CC1` was run?
**A.** 9%

**Q.** `Cc1ccccc1CN1CCN(CC(=O)NCc2ccco2)C1=O` was tested. Which inhibition did it give?
**A.** 0%

**Q.** Which inhibition does the source give for `Cc1cc(C)c2c(C)nn(C3CCCCC3)c2n1` here?
**A.** 0%

**Q.** Which inhibition does the source give for `NCC(O)COc1ccc2c(c1)OCO2` (configuration not stated) here?
**A.** 0%

**Q.** `CC1CN(S(=O)(=O)c2cccc(C(=O)OCc3cc(=O)oc4cc(O)ccc34)c2)CC(C)O1` (configuration not stated) was tested. Which inhibition did it give?
**A.** 7%

**Q.** For `CCCC(=O)Nc1ccccc1NC(=O)CCC`, which inhibition is on record?
**A.** 0%

**Q.** How did the inhibition turn out when `COc1ccc(C2C(C(=O)Nc3cccnc3)=C(C)Nc3nc(-c4cccs4)nn32)cc1OC` (configuration not stated) was run?
**A.** 6%

**Q.** `CCOCCCNC(=O)C(c1ccccc1)N(Cc1ccc2c(c1)OCO2)C(=O)CNC(C)=O` (configuration not stated) was tested. Which inhibition did it give?
**A.** 1%

**Q.** `Cc1ccc2c(c1)N(CC(=O)Nc1ccc3c(c1)OCCO3)C(=O)CO2` was tested. Which inhibition did it give?
**A.** 0%

**Q.** `Cc1ccc(NC(=O)C2CC=CCC2C(=O)N2CCCCC2)cc1` (configuration not stated) was tested. Which inhibition did it give?
**A.** 0%

**Q.** How did the inhibition turn out when `Cc1cn2c(-c3ccncc3)nnc2s1` was run?
**A.** 0%

**Q.** Which inhibition does the source give for `COC(=O)C1=C(C)NC(=O)C1(NC(=O)CN1CCCC1=O)C(F)(F)F` (configuration not stated) here?
**A.** 5%

**Q.** For `Cc1ccc(NC(=O)CSc2nnc(-c3cnccn3)n2Cc2ccco2)cc1C`, which inhibition is on record?
**A.** 0%

**Q.** With `Cc1ccnc(NC(=O)CCC(=O)N(CC(=O)NC2CCCCC2)c2cccc(C)c2C)c1` as the molecule, how does the inhibition read?
**A.** 0%

**Q.** `CC(C)N(Cc1nc(-c2ccccc2)no1)C(=O)CCCN1C(=O)c2ccccc2C1=O` was tested. Which inhibition did it give?
**A.** 9%

**Q.** With `N#Cc1nc(COc2ccc(Br)cc2)oc1N1CCCC1` as the molecule, how does the inhibition read?
**A.** 16%

**Q.** How did the inhibition turn out when `O=C(Cn1nc(Cc2cccnc2)c2ccccc2c1=O)Nc1ccc2c(c1)OCO2` was run?
**A.** 0%

**Q.** How did the inhibition turn out when `Cc1cc(C(=O)NCCCc2ccccc2)no1` was run?
**A.** 10%

**Q.** `CCCc1[nH]nc2c1C(c1cccc(OC(=O)c3ccco3)c1)C(C#N)=C(N)O2` (configuration not stated) was tested. Which inhibition did it give?
**A.** 1%

**Q.** How did the inhibition turn out when `C[C@]12CC[C@@H]3c4ccc(OC(=O)c5ccccc5)cc4CC[C@H]3[C@@H]1CC[C@@H]2O` was run?
**A.** 0%

**Q.** Which inhibition does the source give for `CCCN1C(=O)SC(CC(=O)Nc2ccc(Br)cc2)C1=O` (configuration not stated) here?
**A.** 2%

**Q.** `CCCN1Cc2cccc(C(=O)NC3CCCC3)c2C1=O` was tested. Which inhibition did it give?
**A.** 0%

**Q.** Which inhibition does the source give for `CC(C(=O)N1CCCCC1)n1sc2ccccc2c1=O` (configuration not stated) here?
**A.** 0%

**Q.** For `Cc1nc(C)c(C(=O)C2=C(O)C(=O)N(CCN3CCOCC3)C2c2cccnc2)s1` (configuration not stated), which inhibition is on record?
**A.** 13%

**Q.** With `COc1ccc(OC)c(Nc2nc(-c3cccs3)cs2)c1` as the molecule, how does the inhibition read?
**A.** 0%

**Q.** How did the inhibition turn out when `CCOc1ccc(N(C(C)C(=O)NC2CCCCCC2)S(C)(=O)=O)cc1` (configuration not stated) was run?
**A.** 1%

**Q.** Which inhibition does the source give for `COc1ccc(CCNC(=O)C2CCN(C(=O)N(C)C)CC2)cc1OC` here?
**A.** 0%

**Q.** `CC1CCC(NC(=O)C2CCN(c3cnccn3)CC2)CC1` (configuration not stated) was tested. Which inhibition did it give?
**A.** 0%

**Q.** `Nc1cc(C(=O)O)ccc1Nc1ccccc1` was tested. Which inhibition did it give?
**A.** 0%

**Q.** How did the inhibition turn out when `CCOc1ccc(S(=O)(=O)NCC2CCCO2)c2cccnc12` (configuration not stated) was run?
**A.** 0%

**Q.** Which inhibition does the source give for `CCOc1cccc(-c2nnc3sc(COc4ccc(OC)cc4)nn23)c1` here?
**A.** 4%

**Q.** `CCOc1ccccc1OCCn1nnc2ccccc21` was tested. Which inhibition did it give?
**A.** 4%

**Q.** `CCOC(=O)C1CCCN(C(=O)c2cn(C)c(=O)c3cc(OC)c(OC)cc23)C1` (configuration not stated) was tested. Which inhibition did it give?
**A.** 0%

**Q.** `CCSc1nnc(NC(=O)CSc2ncccn2)s1` was tested. Which inhibition did it give?
**A.** 0%

**Q.** For `CCOC(=O)CS(=O)(=O)c1nc(-c2ccccc2)cc(C(F)(F)F)n1`, which inhibition is on record?
**A.** 3%

**Q.** How did the inhibition turn out when `COc1ccc(C)cc1NC(=O)CCC(=O)Nc1ccc2nc(N3CCN(C)CC3)cc(C)c2c1` was run?
**A.** 0%

**Q.** With `Cn1c(=O)c2c(nc(NCCCO)n2Cc2cccc(Br)c2)n(C)c1=O` as the molecule, how does the inhibition read?
**A.** 3%

**Q.** For `O=C(NCCN1C(=O)C2C3C=CC(C3)C2C1=O)N1CCOCC1` (configuration not stated), which inhibition is on record?
**A.** 0%

**Q.** With `Cc1ccc(CS(=O)(=O)CCC(=O)NCC2CCCO2)cc1` (configuration not stated) as the molecule, how does the inhibition read?
**A.** 0%

**Q.** How did the inhibition turn out when `O=C(C1CCN(S(=O)(=O)c2cccnc2)CC1)N1CCN(c2ccc(Cl)cc2)CC1` was run?
**A.** 0%

**Q.** Which inhibition does the source give for `Cc1noc(NS(=O)(=O)c2ccc(NC(=O)CCC3CCCC3)cc2)c1C` here?
**A.** 0%

**Q.** `CCn1c(SCC(=O)Nc2ccc(Cl)cc2)nnc1C1CC1` was tested. Which inhibition did it give?
**A.** 0%

**Q.** For `CC(Cc1ccc(O)c(O)c1)C(C)Cc1ccc(O)c(O)c1` (configuration not stated), which inhibition is on record?
**A.** 0%

**Q.** With `CCOC(=O)c1cccc(NC(=O)CSc2nnc(-c3cccnc3)n2C)c1` as the molecule, how does the inhibition read?
**A.** 7%

**Q.** `COc1cc2c(cc1OC)-c1nnc(C)n1C1(CCCC1)C2` was tested. Which inhibition did it give?
**A.** 0%

**Q.** Which inhibition does the source give for `CCOC(=O)c1cc(NC(=O)SCC(=O)O)c(C)nc1C` here?
**A.** 0%

**Q.** `COc1ccc(N2CCN(CCCNC(=O)CC3Oc4ccc(C)cc4NC3=O)CC2)cc1` (configuration not stated) was tested. Which inhibition did it give?
**A.** 0%

**Q.** Which inhibition does the source give for `CCCCNc1cc(C)oc(=O)c1C(C)=O` here?
**A.** 4%

**Q.** For `COc1c(S(=O)(=O)n2nc(C)cc2C)ccc(Cl)c1Cl`, which inhibition is on record?
**A.** 3%

**Q.** With `O=C(NCc1cccs1)C1CC(=O)N(C2CCCC2)C1` (configuration not stated) as the molecule, how does the inhibition read?
**A.** 2%

**Q.** Which inhibition does the source give for `Cc1ccc(-n2ncc3c(=O)n(CC(=O)N4CCCc5ccccc54)cnc32)cc1C` here?
**A.** 4%

**Q.** How did the inhibition turn out when `Cc1ccc(C)c(N2CCN(S(=O)(=O)c3ccc4c(c3)OCCO4)CC2)c1` was run?
**A.** 4%

**Q.** How did the inhibition turn out when `CCc1ccccc1NC(=O)CSC1=C(C#N)C(c2ccc(O)c(OC)c2)C2=C(CCCC2=O)N1` (configuration not stated) was run?
**A.** 6%

**Q.** For `C/C=C/COC(=O)c1[nH]c2c(c1C)C(=O)CC(c1ccco1)C2` (configuration not stated), which inhibition is on record?
**A.** 6%

**Q.** For `CCCCCn1c(CCNC(=O)CCC)nc2ccccc21`, which inhibition is on record?
**A.** 0%

**Q.** `CN(C)S(=O)(=O)c1ccc2c(c1)C(CC(=O)O)OC2=O` (configuration not stated) was tested. Which inhibition did it give?
**A.** 4%

**Q.** For `CCCN(CCC)C(=O)c1c(C)[nH]c(C(=O)OCC)c1C`, which inhibition is on record?
**A.** 0%

**Q.** `Cc1sc(NC(=O)CSc2nc(N)n(CC(=O)c3ccccc3)n2)c(C#N)c1C` was tested. Which inhibition did it give?
**A.** 4%

**Q.** How did the inhibition turn out when `CC(C)(CO)NC(=O)CCCOc1ccc(Cl)cc1Cl` was run?
**A.** 0%

**Q.** For `COc1cc(S(=O)(=O)n2nnc3ccccc32)c(OC)cc1Cl`, which inhibition is on record?
**A.** 3%

**Q.** Which inhibition does the source give for `Cc1nnc(NC(=O)C2CCCO2)s1` (configuration not stated) here?
**A.** 3%

**Q.** Which inhibition does the source give for `CCC(OC(=O)c1cccs1)C(=O)NCc1ccco1` (configuration not stated) here?
**A.** 0%

**Q.** With `COc1cccc(OCc2nc3c4cnn(-c5ccccc5)c4ncn3n2)c1` as the molecule, how does the inhibition read?
**A.** 0%

**Q.** Which inhibition does the source give for `Cc1cccc(-n2ncc3c(N(CCO)CCO)ncnc32)c1` here?
**A.** 0%

**Q.** With `Cc1cc(NC(=O)CSc2nccn2-c2ccc(F)cc2)no1` as the molecule, how does the inhibition read?
**A.** 5%

**Q.** How did the inhibition turn out when `OCCNCC(O)Cn1ccc2ccccc21` (configuration not stated) was run?
**A.** 2%

**Q.** `CCCn1c(SCC(=O)N2CCc3ccccc3C2)nc2c1c(=O)n(C)c(=O)n2C` was tested. Which inhibition did it give?
**A.** 1%

**Q.** How did the inhibition turn out when `CC(=O)NCC(=O)N(Cc1ccco1)C1(C(=O)NC2CCCCC2)CCCCC1` was run?
**A.** 0%
